outcome, Potency and activation data for seven compounds are collected here from PubChem BioAssay (Tox21).

A short description of assay [1]: qHTS assay for small molecule agonists of the p53 signaling pathway (AID 651631; calls by dose curve; further: on the % scale 0 is the no-effect control and ±100 the full control effect; nearly all actives have a fitted effect of over 15% in size). The gist of the method: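 HCT-116 p53RE-bla reporter line, 16 h compound treatment at 37 °C, then fluorescence after 2 h with B/G FRET substrate.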
A short description of assay [2]: qHTS assay for small molecules that induce genotoxicity in human embryonic kidney cells expressing luciferase-tagged ATAD5 (AID 651632). Further: on the % scale 0 is the no-effect control and ±100 the full control effect; nearly all actives have a fitted effect of over 15% in size. The gist of the method: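 Concentration-response screen for ATAD5 upregulation in HEK293T luciferase reporter cells; 16 hr treatment at 37C, then luminescence after 30 min with Amplite at room temperature.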
Assay [3] is described as follows: qHTS assay for small molecule agonists of the p53 signaling pathway - cell viability (AID 651633; calls by dose curve;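 further: p53RE-bla HCT reporter cells with a stable beta-lactamase p53 reporter; series mostly up to about 83 µM; on the % scale 0 is the no-effect control and ±100 the full control effect; nearly all actives have a fitted effect of over 30% in size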). The gist of the method:
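p53RE-bla cells, seeded at 4,000 per well and rested 5 h at 37 C/5% CO2, received compounds in DMSO for 16 h at 37 C. CellTiter-Glo was then added, and luminescence was read after 30 min at room temperature to gauge cytotoxicity.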
Background: In qHTS, concentration-response curves come from the screen itself.

Assay [4] is described as follows: qHTS assay for small molecules that induce genotoxicity in human embryonic kidney cells expressing luciferase-tagged ATAD5 - cell viability (AID 651634; calls by dose curve; further: on the % scale 0 is the no-effect control and ±100 the full control effect; nearly all actives have a fitted effect of over 25% in size). The gist of the method:
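15.5 hr compound or vehicle exposure of HEK293T cells expressing luciferase-tagged ATAD5 at 37C; live-cell protease activity is read by fluorescence after 30 min of CellTiter-Fluor.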

Assay [5] is described as follows: qHTS assay for small molecule disruptors of the mitochondrial membrane potential - cell viability (AID 720634; calls by dose curve;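 further: human HepG2 liver cancer cells; series mostly up to about 83 µM; on the % scale 0 is the no-effect control and ±100 the full control effect; nearly all actives have a fitted effect of over 20% in size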). Summed up:
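In this qHTS format, HepG2 cells plated overnight were pinned with compound, incubated 1 hr, and assayed for ATP luminescence with CellTiter-Glo after m-MPI dye addition.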

A short description of assay [6]: qHTS assay to test for compound auto fluorescence at 590 nm (red) in HepG2 cells (AID 720674). Further: on the % scale 0 is the no-effect control and ±100 the full control effect. The gist of the method:
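Rose Bengal sodium served as the red fluorophore standard. HepG2 monolayers (overnight attachment, MEM with 10% FBS) were exposed to test compounds for 1 hr at 37 C and read at Ex 540/Em 590 nm.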

Assay [7] in a line: qHTS assay to test for compound auto fluorescence at 535 nm (green) in HepG2 cells (AID 720675). Further: on the % scale 0 is the no-effect control and ±100 the full control effect.
Assay [8] is described as follows: qHTS assay to test for compound auto fluorescence at 460 nm (blue) in HEK293 cells (AID 720678). Further: on the % scale 0 is the no-effect control and ±100 the full control effect. Summed up: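 Auto fluorescence in the blue band was quantified as triamterene equivalency. HEK293 cells were seeded at 2,000/well, dosed after a 4-5 hr attachment, and kept overnight at 37C before the 405/460 nm reading.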
A short description of assay [9]: qHTS assay to test for compound auto fluorescence at 590 nm (red) in HEK293 cells (AID 720679). Further: on the % scale 0 is the no-effect control and ±100 the full control effect. The gist of the method:
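Autofluorescence equivalency to Rose Bengal sodium, 540/590nm, in HEK293 cells exposed overnight to 23 nL compound per well.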

Assay [10] in a line: qHTS assay to test for compound auto fluorescence at 535 nm (green) in HEK293 cells (AID 720680). Further: on the % scale 0 is the no-effect control and ±100 the full control effect.
A short description of assay [11]: qHTS assay to test for compound auto fluorescence at 460 nm (blue) in HEK293 cell free culture (AID 720681). Further: on the % scale 0 is the no-effect control and ±100 the full control effect. Summed up:
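Test compounds were pinned into cell-free culture medium (DMEM with 10% FBS) and fluorescence was read directly at Ex/Em 405/460 nm. Signals were expressed as fluorescence equivalents of triamterene, with DMSO vehicle as control.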

The nature of assay [12]: qHTS assay to test for compound auto fluorescence at 535 nm (green) in HEK293 cell free culture (AID 720682). Further: on the % scale 0 is the no-effect control and ±100 the full control effect. The gist of the method: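 Steps: dispense DMEM/10% FBS into empty wells; pin in compound or DMSO; measure fluorescence at 485/535 nm. Values are fluorescein equivalents.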
The nature of assay [13]: qHTS assay to test for compound auto fluorescence at 590 nm (red) in HEK293 cell free culture (AID 720683). Further: on the % scale 0 is the no-effect control and ±100 the full control effect. Summed up:
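Tox21 10K library compounds were pinned into cell-free DMEM with 10% FBS and fluorescence was read at excitation 540 nm. Activity is expressed as Rose Bengal sodium equivalency.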

Assay [14] is described as follows: qHTS assay to test for compound auto fluorescence at 590 nm (red) in HepG2 cell free culture (AID 720684). Further: on the % scale 0 is the no-effect control and ±100 the full control effect. The gist of the method:
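Ex 540 / Em 590 nm read of compound in cell-free MEM (10% FBS). Rose Bengal sodium reference.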

A short description of assay [15]: qHTS assay to test for compound auto fluorescence at 460 nm (blue) in HepG2 cell free culture (AID 720685). Further: on the % scale 0 is the no-effect control and ±100 the full control effect. Summed up: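 Cell-free plates of MEM plus 10% FBS received 23 nL compound or DMSO vehicle; blue-channel (405/460 nm) intensity scored against triamterene as reference fluorophore.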
Assay [16] in a line: qHTS assay to test for compound auto fluorescence at 535 nm (green) in HepG2 cell free culture (AID 720686). Further: on the % scale 0 is the no-effect control and ±100 the full control effect.
Assay [17] in a line: qHTS assay to test for compound auto fluorescence at 460 nm (blue) in HepG2 cells (AID 720687). Further: on the % scale 0 is the no-effect control and ±100 the full control effect. The gist of the method: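 Cells (2,000/well in MEM with 10% FBS) attached overnight at 37 C, then were exposed to compound or DMSO for 1 hr at 37 C, 5% CO2. Fluorescence read at Ex/Em 405/460 nm, expressed as triamterene-equivalent signal.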
Assay [18] deals with Glucocorticoid receptor (Homo sapiens) (UniProt P04150). In words: qHTS assay to identify small molecule agonists of the glucocorticoid receptor (GR) signaling pathway (AID 720691; active means well fitted activation curve with a large enough effect in the signal ratio in the repeat runs, not every such curve was filed as active; the % refers to the signal ratio; further: on the % scale 0 is the no-effect control and ±100 the full control effect). Summed up:
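Measures GR pathway activation through a GRE-beta-lactamase reporter stably integrated in HeLa cells, with 18 h compound treatment at 37 C and fluorescence detection using a FRET substrate.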

Assay [19] has the same target. In words: qHTS assay to identify small molecule antagonists of the glucocorticoid receptor (GR) signaling pathway (AID 720692; active means well fitted inhibition curve with a large enough effect in the signal ratio in the repeat runs, not every such curve was filed as active; the % refers to the signal ratio; further: on the % scale 0 is the no-effect control and ±100 the full control effect). Summed up:
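Tox21 10K library screened in concentration-response for blockade of dexamethasone (5 nM final)-induced GRE-bla reporter activity in HeLa cells; 18 h treatment, fluorescence read.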

Assay [20] is described as follows: qHTS assay for small molecule disruptors of the mitochondrial membrane potential (AID 720635). Further: potency means the concentration at half of the fitted maximal effect. The gist of the method: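 HepG2 cells (2,000/well) attached overnight at 37C, then took compound for 1 hr at 37C, 5% CO2. Mito-MPS dye was added for 30 min; fluorescence was read at 490/535 nm (monomers) and 540/590 nm (aggregates).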

Each structure is given as a SMILES string. “And” between values parts separate entries of the source, which are not always exact repeats. Equal values may be shown once. A number with no mark means an inactive call. Inconclusive results are not listed. The source made the active and inactive calls. Unless noted, the call rests on the fitted dose curve; in most records, active means well fitted curve in the direction sought with a large enough effect in the repeat runs; inconclusive means weak or mixed curves; inactive means no such curve, though single readings can be large; an effect the other way counts as inactive or inconclusive.

Chain of Glucocorticoid receptor (Homo sapiens) (P04150 whole entry, looked up): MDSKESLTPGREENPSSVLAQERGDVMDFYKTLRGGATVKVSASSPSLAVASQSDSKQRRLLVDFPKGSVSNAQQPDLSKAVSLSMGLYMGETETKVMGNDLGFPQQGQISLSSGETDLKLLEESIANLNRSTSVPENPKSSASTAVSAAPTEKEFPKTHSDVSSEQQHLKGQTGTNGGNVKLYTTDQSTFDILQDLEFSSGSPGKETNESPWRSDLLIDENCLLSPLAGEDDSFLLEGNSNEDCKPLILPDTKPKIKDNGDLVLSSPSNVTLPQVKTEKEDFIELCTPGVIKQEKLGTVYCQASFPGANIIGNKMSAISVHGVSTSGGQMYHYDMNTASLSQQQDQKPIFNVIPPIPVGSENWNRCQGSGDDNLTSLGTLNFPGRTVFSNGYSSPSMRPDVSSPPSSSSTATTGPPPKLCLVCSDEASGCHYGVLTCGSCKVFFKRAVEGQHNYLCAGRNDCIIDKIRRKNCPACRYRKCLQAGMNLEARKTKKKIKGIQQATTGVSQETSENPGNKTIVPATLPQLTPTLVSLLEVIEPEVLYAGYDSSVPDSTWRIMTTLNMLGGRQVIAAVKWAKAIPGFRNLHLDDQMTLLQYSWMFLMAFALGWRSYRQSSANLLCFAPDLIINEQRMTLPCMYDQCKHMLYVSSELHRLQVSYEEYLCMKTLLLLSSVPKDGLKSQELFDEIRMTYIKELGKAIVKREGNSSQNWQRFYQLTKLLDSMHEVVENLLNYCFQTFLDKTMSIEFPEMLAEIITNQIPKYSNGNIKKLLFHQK

On to `CCOP(=S)(OCC)SCCSCC`, for which the compound was classed as inactive in assay [1], in [2], in [3], in [4], in [6] and in [7]. For the same compound, the result in assay [8], in assay [9], in assay [10], in assay [11], in assay [12] and in assay [13] was inactive. Moreover, the compound was called inactive in assay [14], in assay [15], in assay [16], in assay [17] and in assay [18]. Besides, the Potency result in [5] is “inactive”.
Take `ClCc1cccnc1`: the compound was classed as inactive in assay [1], in [2], in [3], in assay [4], in [6] and in assay [7]. Further, the call in assay [8], in [9], in assay [10], in [11], in assay [13] and in assay [14] was inactive. Further, the compound was classed as inactive in [15], in assay [16], in assay [17] and in [18]. Moreover, the Potency entry in assay [5] was “inactive”.
`CCCN(CCC)N=O`: the compound was classed as inactive in assay [1], in assay [2], in assay [3], in assay [4], in [6] and in assay [7]. For the same compound, the outcome in assay [8], in [9], in assay [10], in [11], in assay [12] and in assay [13] was inactive. Further, the compound was classed as inactive in assay [14], in assay [15], in assay [16], in assay [17] and in assay [18]. The Potency entry in [5] and in assay [19] was “inactive” in each case.
For `CC(C)C1(C)N=C(c2nc3ccccc3cc2C(=O)O)NC1=O` (centres undefined), the compound was classed as inactive in [1], in assay [2], in assay [3], in assay [4], in assay [6] and in [7]. Further, the outcome in assay [8], in [9], in [10], in [11], in [13] and in assay [14] was inactive. In addition, the call in assay [15], in [16], in assay [17] and in assay [18] was inactive. Also, the Potency result in assay [5] was “inactive”.
With `C=C(C)CCl`, the activation in assay [1] was -2.09% [at 8.3 µM]. Moreover, the result in [2], in assay [3], in assay [4], in assay [6], in assay [7] and in [8] was inactive. Further, the compound was classed as inactive in assay [9], in [10], in assay [11], in [12], in [13] and in assay [14]. For the same compound, the result in [15], in [16], in [17] and in assay [18] was inactive. For the same compound, the Potency result in assay [5] and in assay [19] was “inactive” in each case.
With `CCCCCCCCCCCC#N`, the compound was called inactive in assay [1], in assay [2], in [3], in assay [4], in assay [6] and in assay [8]. The compound was called inactive in [9], in assay [10], in assay [11], in [12], in assay [13] and in [14]. The call in assay [15], in [16], in [17] and in assay [18] was inactive. In [5], the Potency entry is “inactive”.
With `O=S(=O)(c1ccc(Cl)cc1)c1cc(Cl)c(Cl)cc1Cl`, the outcome in assay [2], in assay [3], in assay [4], in assay [6], in [8] and in assay [9] was inactive. Further, the outcome in [10], in [11], in assay [12], in assay [13], in assay [14] and in [15] was inactive. Besides, the compound was classed as inactive in assay [16], in assay [17] and in assay [18]. The Potency result in assay [5] is “inactive”. Also, in [20], the Potency was 12.2 µM (active) and 13.7 µM (active).
